# Bioassay records deposited in PubChem BioAssay by National Center for Advancing Translational Sciences (NCATS).
# Hits are enriched below; roughly 7.3% of the tested compounds scored in any of these assays.
# NPC1 promoter act: qHTS Assay for NPC1 Promoter Activators | hit rate 2.4% among 320,000 | Potency, µM (series often up to 9.22 µM), usual class: activators | Huh7 NPC1 promoter luciferase reporter, 24 h; note: nearly all actives have a fitted effect of over 60% in size
#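 In 1536-well qHTS, Huh7 cells harboring an NPC1 promoter–luciferase construct received compound for 24 h; activation was quantified by luminescence following luciferase reagent addition.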
# Rab9 prom act: qHTS Assay for Rab9 Promoter Activators. Huh7 Rab9 promoter-luciferase reporter, luminescence, 24 h. hit rate 2.8% among 320,000. Potency, µM (series often up to 9.22 µM), hits mostly activators. AID 485297, 2010; note: nearly all actives have a fitted effect of over 60% in size
#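 Cell-based reporter: Huh7 stable for Rab9 promoter-driven luciferase, plated in reduced-serum medium with 10% FBS at 1500 cells/well, compound-treated 24 h at 37 °C, luminescence read after 10 min reagent.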
# SMN2 splice enh: qHTS Assay for Enhancers of SMN2 Splice Variant Expression. hit rate 2.8% among 210,000. Potency, µM (doses to about 46.1 µM), most hits filed as activators. HEK293 SMN2-luciferase splicing reporter, luminescence, 30-36 h; note: nearly all actives have a fitted effect of over 55% in size
#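 qHTS luciferase splicing reporter: luminescence rises when SMN2 exon 7 is included in transfected HEK293 cells. Compound exposure lasted 30-36 h at 37C, with 4.5 mM final sodium butyrate as control, followed by a ONE-Glo read.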
# KinaseGlo FLuc: Counterscreen for Luciferase (Kinase-Glo TM) Inhibition; Kinase-Glo luciferase, ATP luminescence, 8 min; Potency, µM (series often up to 38.3 µM), most hits filed as inhibitors; hit rate 0.28% among 200,000; AID 1379, 2008; note: nearly all actives have a fitted effect of over 60% in size
#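 Inhibition of Kinase-Glo luciferase light generation was assessed at 10 uM ATP in pH 7.2 imidazole buffer, with luminescence measured after eight minutes at ambient temperature.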
# FLuc modulator: qHTS profiling assay for firefly luciferase inhibitor/activator using purifed enzyme and Km concentrations of substrates (counterscreen for miR-21 project); AID 588342, 2011; hit rate 6.9% among 360,000; Luciferin 4-monooxygenase (Photinus pyralis), P08659; Potency, µM (highest dose often 57.5 µM), most hits filed as inhibitors; purified FLuc, Km substrates, luminescence inhibition; note: nearly all actives have a fitted effect of over 55% in size
# Target sequence (P08659 whole entry, looked up): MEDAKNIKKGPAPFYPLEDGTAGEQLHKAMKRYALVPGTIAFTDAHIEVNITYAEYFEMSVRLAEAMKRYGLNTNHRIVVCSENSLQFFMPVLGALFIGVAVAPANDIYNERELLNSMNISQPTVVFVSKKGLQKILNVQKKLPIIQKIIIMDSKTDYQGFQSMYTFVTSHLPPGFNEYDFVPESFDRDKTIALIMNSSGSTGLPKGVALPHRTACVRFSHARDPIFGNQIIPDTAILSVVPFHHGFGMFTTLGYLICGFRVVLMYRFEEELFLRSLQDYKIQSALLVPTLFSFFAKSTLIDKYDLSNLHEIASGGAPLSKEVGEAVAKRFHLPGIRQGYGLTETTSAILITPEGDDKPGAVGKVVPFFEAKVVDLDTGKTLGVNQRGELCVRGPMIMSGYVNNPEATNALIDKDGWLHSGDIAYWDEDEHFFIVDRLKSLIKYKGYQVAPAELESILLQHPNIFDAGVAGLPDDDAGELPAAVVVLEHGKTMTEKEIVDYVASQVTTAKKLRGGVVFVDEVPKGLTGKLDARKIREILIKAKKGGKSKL
#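 Purified P. pyralis luciferase (10nM final) with 10uM D-luciferin and 10uM ATP (Km levels) in 50mM Tris acetate pH 7.5, 10mM Mg acetate, 0.01% Tween-20, 0.05% BSA; qHTS 6-point titration, ~60 µM downward; luminescence read.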
# A number is an active result; n = inactive; u = inconclusive; x = not tested or not shown; [ ] = another dose, or the depositor's remark. Calls come from the whole dose curve; as a rule, active = well fitted curve in the direction sought with a large enough effect; inconclusive = small, poorly fitted or top-dose-only effect, or another doubt; inactive = no such curve, though single readings can be large; an effect the other way counts as inactive or inconclusive.
SMILES,NPC1 promoter act,Rab9 prom act,SMN2 splice enh,KinaseGlo FLuc,FLuc modulator
O=C(Nc1ccncc1)Nc1ccc(F)c(Cl)c1,n,n,x,n,u
O=C(Nc1nnc(-c2ccccc2)s1)c1ccc(F)cc1,u,1.4µM,u,n,n
Cc1cccc(NC(=O)C(NS(=O)(=O)c2ccc3c(c2)oc(=O)n3C)C(C)C)c1 (stereo not drawn),x,x,n,x,n
Cc1ccccc1-c1noc(-c2cc3ccccc3oc2=O)n1,x,x,x,x,1.9µM
Cc1cc(Cl)ccc1OCC(=O)Nc1ccccc1CO,n,n,n,n,21.3µM
CCOC(=O)C1CCCN(C(=S)Nc2ccc(Nc3ccccc3)cc2)C1 (stereo not drawn),u,1.4µM,11µM,n,n
O=C(c1ccc2c(c1)N(Cc1ccc(Cl)cc1)C(=O)c1ccccc1S2(=O)=O)N1CCOCC1,x,x,n,x,n
COc1cccc(NC(=O)c2ccc(C(=O)c3ccccc3)o2)c1,u,u,20µM,n,6.75µM
COc1ccc(-c2noc(CCC(=O)Nc3cc(OC)ccc3OC)n2)cc1,n,n,n,n,u
Cc1ccccc1OCC(=O)OCC(=O)c1cc(C)n(C2CC2)c1C,n,n,x,x,u
CCCOc1ccc(-c2nc(-c3ccc([N+](=O)[O-])cc3)cs2)cc1,n,u,x,x,u
Cc1ccc(N=C/C(C(=O)C(F)(F)F)=C(\O)c2cccs2)cc1,1.8µM,1.8µM,u,n,13µM
CCOc1cccc(/C=N/NC(=O)c2cc(-c3cccn3C)n[nH]2)c1O,n,n,x,n,15.1µM
Cc1cccc(Cn2c(SCc3ccc(C(=O)NC4CCCC4)cc3)nc3cccnc32)c1,x,x,x,x,n
Cc1cccc(C(=O)O/N=C(\N)Cc2ccc([N+](=O)[O-])cc2)c1,n,n,u,n,n
C[C@H](OP(=O)(O)O)[C@H](N)C(=O)O,x,x,n[9.22 µM],n[7.66 µM],x
Cc1ccccc1OCC(=O)Nc1ccc(NC(=O)c2ccco2)cc1,n,n,n,n,n
Cc1cccc(NC(=O)c2c(Br)sc3c2CCCC3)c1,x,x,n,x,u
Cc1nc2ccc([N+](=O)[O-])cc2[nH]1,n,n,n,n,n
Cc1cccc(C(=O)OCC(=O)N2CCCC2=O)c1O,n,n,x,x,u
Cc1cc(C(=O)Nc2nnc(-c3ccccc3)s2)no1,n,u,n,n,27µM
O=C(N/N=C/c1cccc([N+](=O)[O-])c1)c1cccc2cc[nH]c12,n,n,n,n,n
O=[N+]([O-])c1ccc(/C=C/c2ccc3ccccc3n2)cc1,u,0.56µM,2.2µM,u,0.6µM
c1ccc2[nH]c(-c3cscn3)nc2c1,u,u,13µM,n,13µM
c1ccc2c(Nc3nnc(-c4ccncc4)s3)cccc2c1,u,u,u,n,5.4µM
SMILES,NPC1 promoter act,Rab9 prom act,SMN2 splice enh,KinaseGlo FLuc,FLuc modulator
c1ccc(-n2nnc(-c3cccnc3)n2)cc1,4µM,2.8µM,x,x,13µM
Cc1ccc(NC(=S)c2ccncc2)cc1,n,n,x,x,u
CC(C)n1cnc2cc(NCc3ccccc3O)ccc21,n,u,x,x,21µM
Cc1cccc(OCC(=O)Nc2cc(NC(=O)COc3cccc(C)c3)cc(C(=O)O)c2)c1,n,n,x,x,n
CCCc1cc(C(=O)Nc2ccc(OC)cc2[N+](=O)[O-])cs1,n,n,x,x,12µM
O=C(/C=C/c1c(F)cccc1Cl)N1CCc2ccccc2C1,n,n,x,x,17µM
CN(C)c1ccc(N/C=C/C(=O)c2ccc(F)cc2)cc1,3.2µM,2.5µM,10µM,u,0.48µM
O=C(Nc1ccccc1O)c1ccc(Cl)cc1,3.2µM,u,n,n,27µM
CCCN(c1ccc(C(C)C)cc1)S(=O)(=O)c1ccc2c(c1)CCN2C(=O)CC,x,x,n,x,n
O=C(/C=C/c1ccc(Br)cc1)c1ccco1,n,n,n[1.84 µM],n,3.4µM
O=C(Nc1ccc2c3c(cccc13)CC2)c1ccc(Br)o1,n,n,n,n,19µM
CCOC(=O)C1CCCN(c2ncnc3c2cnn3-c2ccc(OC)cc2)C1 (stereo not drawn),u,u,11µM,n,u
CCS(=O)(=O)N1CC(=O)N(c2ccc(Cl)cc2)C(C)(C(=O)NC2CCCCC2)C1 (stereo not drawn),x,x,x,x,n
CCC(=O)N1CCN(c2nc3ccc(Br)cc3s2)CC1,u,u,x,x,15.1µM
COC(=O)c1ccccc1C(=O)N1CCCC(CCC(=O)NCc2ccc(F)c(F)c2)C1 (stereo not drawn),n,u,x,n,13µM
CC(C)Cc1ccc(-c2cc(=O)[nH][nH]2)cc1,n,n,n,n,17µM
O=C(Nc1cc(Cl)ccc1N1CCOCC1)c1ccc(Br)o1,3.2µM,0.56µM,x,x,0.85µM
C=CCC1(CC=C)CCCN1C(=O)C1CCC(=O)N(CCc2ccc(OC)cc2)C1 (stereo not drawn),2.51µM,2.51µM,x,x,10.7µM
COc1cc2c(cc1OC)C(COc1cc(C)cc(C)c1)N(C(=O)COc1ccccc1)CC2 (stereo not drawn),x,x,x,x,n
O=C(Nc1ccc2c(c1)OCCO2)c1c(F)c(F)c(F)c(F)c1F,n,n,n,n,n
COC(=O)C1=C(C(=O)OC)[C@@H]2N(Cc3ccccc3)c3ccccc3[C@@]23C[C@@H](C(=O)OC)N(C(=O)NCc2ccccc2)C3=C1,x,x,n,n,x
CCOC(=O)c1[nH]c(C)c(C(=O)OCC(=O)N2CCc3ccccc32)c1C,n,n,n,n,n
COc1cccc(C(=O)O/N=C(\N)c2ccc([N+](=O)[O-])cc2)c1,n,n,n,n,2.4µM
CN=C1S/C(=C\c2ccc(SC)cc2)C(=O)N1C,u,n,x,x,12µM
Cc1cc(NC(=O)CSc2ncc(C(=O)Nc3ccc(F)cc3)c(=O)n2C)no1,x,x,x,x,n
SMILES,NPC1 promoter act,Rab9 prom act,SMN2 splice enh,KinaseGlo FLuc,FLuc modulator
Cc1cccc(NC(=O)CSc2nc3ccccc3nc2N2CCCCC2)c1C,x,x,n,x,n
COc1ccc(NC(=O)OC(C)C)cc1,2µM,2.2µM,11µM,n,12µM
O=C(NCCc1ccccc1)c1cccc(Br)c1,3.5µM,2µM,x,x,21µM
Cc1ccc(CNC(=O)c2ccc3c(c2)nc2n3CCOC2)cc1,x,x,x,x,n
CCCC(=O)Nc1nc2ccc(OCC)cc2s1,2.82µM,2.24µM,22.4µM,n,10.7µM
O=C(O)[C@H](Cc1cc(I)c(O)c(I)c1)C1CCCCC1,x,x,n[9.22 µM],n[7.66 µM],x
Cn1cc(Cl)c(/C(N)=N/OC(=O)c2ccccc2C(F)(F)F)n1,3.5µM,4.5µM,x,x,12µM
Cn1nc(C(=O)Nc2sc3c(c2C#N)CCCC3)ccc1=O,n,n,n,n,5.4µM
CCOc1ccc(NC(=O)C2CCCN(S(=O)(=O)c3c(C)noc3/C=C/N(C)C)C2)cc1 (stereo not drawn),x,x,n,x,n
Cc1ccc2nc(-c3ccc(NC(=O)C(F)(F)F)cc3)sc2c1,x,x,n,x,0.48µM
CC1(C)N=C(N)N=C(N)N1c1cccc(OCc2cccc(N)c2)c1,x,x,n[9.22 µM],n[7.66 µM],x
O=C(N/N=C/C(Br)=C/c1ccccc1)C1CC1,n,2.8µM,x,n,u
N#CC1(NC(=O)COC(=O)c2ccccc2[N+](=O)[O-])CCCCC1,n,n,x,x,u
Cc1cccc(C)c1-n1ncc(C(=O)NCCCN2CCC(C)CC2)c1C1CCN(C(=O)OC(C)(C)C)CC1,x,x,x,x,n
COc1ccc(NC(=O)Nc2ccc3nccnc3c2)cc1,3.2µM,0.4µM,u,n,4.3µM
